# In the supplement of paper PMC8728848:
# The full list was thinned out, with the strongest signals kept by preference.
# What was measured:
# Test in all cases: glycan array binding signal (z-score within array); higher = stronger binding
# Conditions in all cases: glycan notation: IUPAC condensed, linker removed
# [1] = biological target: Fuc(a1-2)Gal(b1-4)GlcNAc
# Summary of the method: (§1)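 Glycan array data were curated from 3228 arrays in the Consortium for Functional Glycomics database and kept only where the protein sequence was available. Glycan names were converted to IUPAC-condensed notation, and columns mapping to the same glycan were averaged. The binding signal is a within-array Z-score, averaged across arrays of the same protein sequence at different concentrations or buffers and across linkers. Negative Z-scores can be read as non-binding.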
# [2] = biological target: Fuc(a1-2)Gal(b1-4)GlcNAc(b1-3)Gal(b1-4)GlcNAc(b1-2)Man(a1-3)[Fuc(a1-2)Gal(b1-4)GlcNAc(b1-3)Gal(b1-4)GlcNAc(b1-2)Man(a1-6)]Man(b1-4)GlcNAc(b1-4)GlcNAc
# Summary of the method: as §1
# [3] = biological target: Fuc(a1-2)[Gal(a1-3)]Gal(b1-3)GalNAc(b1-3)Gal(a1-4)Gal(b1-4)Glc
# Summary of the method: as §1
# [4] = biological target: Fuc(a1-2)[GalNAc(a1-3)]Gal(b1-4)GlcNAc(b1-2)Man
# Summary of the method: as §1
# [5] = biological target: Fuc(a1-4)GlcNAc
# Summary of the method: as §1
# [6] = biological target: Gal(a1-3)Gal(b1-3)GlcNAc(b1-6)GalNAc
# Summary of the method: as §1
# [7] = biological target: Gal(a1-3)[Gal(a1-4)]Gal(b1-4)GlcNAc
# Summary of the method: as §1
# [8] = biological target: Gal(a1-4)GlcNAc
# Summary of the method: as §1
# [9] = biological target: Gal(b1-3)GlcNAc(b1-3)Gal(b1-4)GlcNAc(b1-2)[Gal(b1-3)GlcNAc(b1-3)Gal(b1-4)GlcNAc(b1-6)]Man(a1-6)[Gal(b1-3)GlcNAc(b1-3)Gal(b1-4)GlcNAc(b1-2)Man(a1-3)]Man(b1-4)GlcNAc(b1-4)[Fuc(a1-6)]GlcNAc
# Summary of the method: as §1
# [10] = biological target: Gal(b1-3)GlcNAc(b1-3)Gal(b1-4)GlcNAc(b1-6)[Gal(b1-3)GlcNAc(b1-3)]Gal(b1-4)Glc
# Summary of the method: as §1
# [11] = biological target: Gal(b1-4)GlcNAc(b1-2)Man(a1-3)[Gal(b1-4)GlcNAc(b1-2)Man(a1-6)]Man(b1-4)GlcNAc(b1-4)GlcNAc
# Summary of the method: as §1
# [12] = biological target: Gal(b1-4)GlcNAc(b1-2)[Gal(b1-4)GlcNAc(b1-4)]Man(a1-3)[GlcNAc(b1-4)][Gal(b1-4)GlcNAc(b1-2)Man(a1-6)]Man(b1-4)GlcNAc(b1-4)GlcNAc
# Summary of the method: as §1
# [13] = biological target: Gal(b1-4)GlcNAc(b1-3)Gal(b1-4)GlcNAc(b1-3)Gal(b1-4)GlcNAc
# Summary of the method: as §1
# [14] = biological target: Gal(b1-4)GlcNAc(b1-3)Gal(b1-4)GlcNAc(b1-3)Gal(b1-4)GlcNAc(b1-3)Gal(b1-4)GlcNAc(b1-3)Gal(b1-4)GlcNAc(b1-2)[Gal(b1-4)GlcNAc(b1-3)Gal(b1-4)GlcNAc(b1-3)Gal(b1-4)GlcNAc(b1-3)Gal(b1-4)GlcNAc(b1-3)Gal(b1-4)GlcNAc(b1-6)]Man(a1-6)[Gal(b1-4)GlcNAc(b1-3)Gal(b1-4)GlcNAc(b1-3)Gal(b1-4)GlcNAc(b1-3)Gal(b1-4)GlcNAc(b1-3)Gal(b1-4)GlcNAc(b1-2)Man(a1-3)]Man(b1-4)GlcNAc(b1-4)[Fuc(a1-6)]GlcNAc
# Summary of the method: as §1
# [15] = biological target: Gal(b1-4)GlcNAc(b1-3)[GlcNAc(b1-6)]Gal(b1-4)GlcNAc
# Summary of the method: as §1
# [16] = biological target: Gal(b1-4)GlcNAc(b1-6)GalNAc
# Summary of the method: as §1
# [17] = biological target: Gal4S(b1-4)GlcNAc
# Summary of the method: as §1
# [18] = biological target: GalNAc(a1-3)Gal
# Summary of the method: as §1
# [19] = biological target: GalNAc(b1-4)GlcNAc(b1-3)GalNAc(b1-4)GlcNAc
# Summary of the method: as §1
# [20] = biological target: GlcNAc(b1-3)Gal(b1-4)GlcNAc(b1-2)[GlcNAc(b1-3)Gal(b1-4)GlcNAc(b1-6)]Man(a1-6)[GlcNAc(b1-3)Gal(b1-4)GlcNAc(b1-2)Man(a1-3)]Man(b1-4)GlcNAc(b1-4)GlcNAc
# Summary of the method: as §1
# [21] = biological target: GlcNAc(b1-3)Gal(b1-4)GlcNAc(b1-3)Gal(b1-4)GlcNAc(b1-2)Man(a1-3)[GlcNAc(b1-3)Gal(b1-4)GlcNAc(b1-3)Gal(b1-4)GlcNAc(b1-2)Man(a1-6)]Man(b1-4)GlcNAc(b1-4)GlcNAc
# Summary of the method: as §1
# [22] = biological target: GlcNAc(b1-3)Gal(b1-4)GlcNAc(b1-3)Gal(b1-4)GlcNAc(b1-3)Gal(b1-4)GlcNAc(b1-2)Man(a1-3)[GlcNAc(b1-3)Gal(b1-4)GlcNAc(b1-3)Gal(b1-4)GlcNAc(b1-3)Gal(b1-4)GlcNAc(b1-2)Man(a1-6)]Man(b1-4)GlcNAc(b1-4)[Fuc(a1-6)]GlcNAc
# Summary of the method: as §1
# [23] = biological target: GlcNAc(b1-3)Gal(b1-4)GlcNAc(b1-3)Gal(b1-4)GlcNAc(b1-3)Gal(b1-4)GlcNAc(b1-3)Gal(b1-4)GlcNAc(b1-2)Man(a1-3)[GlcNAc(b1-3)Gal(b1-4)GlcNAc(b1-3)Gal(b1-4)GlcNAc(b1-3)Gal(b1-4)GlcNAc(b1-3)Gal(b1-4)GlcNAc(b1-2)Man(a1-6)]Man(b1-4)GlcNAc(b1-4)[Fuc(a1-6)]GlcNAc
# Summary of the method: as §1
# [24] = biological target: GlcNAc(b1-3)Gal(b1-4)GlcNAc(b1-3)Gal(b1-4)GlcNAc(b1-3)Gal(b1-4)GlcNAc(b1-3)Gal(b1-4)GlcNAc(b1-2)[GlcNAc(b1-3)Gal(b1-4)GlcNAc(b1-3)Gal(b1-4)GlcNAc(b1-3)Gal(b1-4)GlcNAc(b1-3)Gal(b1-4)GlcNAc(b1-6)]Man(a1-6)[GlcNAc(b1-3)Gal(b1-4)GlcNAc(b1-3)Gal(b1-4)GlcNAc(b1-3)Gal(b1-4)GlcNAc(b1-3)Gal(b1-4)GlcNAc(b1-2)Man(a1-3)]Man(b1-4)GlcNAc(b1-4)[Fuc(a1-6)]GlcNAc
# Summary of the method: as §1
# [25] = biological target: GlcNAc(b1-4)[GlcNAc(b1-6)]GalNAc
# Summary of the method: as §1
# [26] = biological target: Kdn(a2-3)Gal(b1-4)GlcNAc
# Summary of the method: as §1
# [27] = biological target: Neu5Ac(a2-3)Gal(b1-3)[Fuc(a1-4)]GlcNAc
# Summary of the method: as §1
# [28] = biological target: Neu5Ac(a2-3)Gal(b1-3)[Fuc(a1-4)]GlcNAc(b1-3)Gal(b1-3)[Fuc(a1-4)]GlcNAc
# Summary of the method: as §1
# [29] = biological target: Neu5Ac(a2-3)Gal(b1-3)[Neu5Ac(a2-6)]GalNAc
# Summary of the method: as §1
# [30] = biological target: Neu5Ac(a2-3)Gal(b1-4)GlcNAc(b1-2)Man(a1-3)[Neu5Ac(a2-3)Gal(b1-4)GlcNAc(b1-2)Man(a1-6)]Man(b1-4)GlcNAc(b1-4)GlcNAc
# Summary of the method: as §1
# [31] = biological target: Neu5Ac(a2-3)Gal(b1-4)GlcNAc(b1-3)Gal(b1-4)GlcNAc
# Summary of the method: as §1
# [32] = biological target: Neu5Ac(a2-3)Gal(b1-4)GlcNAc(b1-3)[Neu5Ac(a2-3)Gal(b1-4)GlcNAc(b1-6)]GalNAc
# Summary of the method: as §1
# [33] = biological target: Neu5Ac(a2-3)Gal(b1-4)[Fuc(a1-3)]GlcNAc
# Summary of the method: as §1
# [34] = biological target: Neu5Ac(a2-6)Gal(b1-4)GlcNAc(b1-2)Man(a1-3)[GlcNAc(b1-4)][Neu5Ac(a2-6)Gal(b1-4)GlcNAc(b1-2)Man(a1-6)]Man(b1-4)GlcNAc(b1-4)GlcNAc
# Summary of the method: as §1
# [35] = biological target: Neu5Ac(a2-6)Gal(b1-4)GlcNAc(b1-2)Man(a1-3)[Neu5Ac(a2-3)Gal(b1-4)GlcNAc(b1-2)Man(a1-6)]Man(b1-4)GlcNAc(b1-4)GlcNAc
# Summary of the method: as §1
# [36] = biological target: Neu5Ac(a2-6)Gal(b1-4)GlcNAc(b1-2)Man(a1-3)[Neu5Ac(a2-6)Gal(b1-4)GlcNAc(b1-2)Man(a1-6)]Man(b1-4)GlcNAc(b1-4)GlcNAc
# Summary of the method: as §1
# [37] = biological target: Neu5Ac(a2-6)Gal(b1-4)GlcNAc(b1-2)Man(a1-3)[Neu5Ac(a2-6)Gal(b1-4)GlcNAc(b1-2)Man(a1-6)]Man(b1-4)GlcNAc(b1-4)[Fuc(a1-6)]GlcNAc
# Summary of the method: as §1
# [38] = biological target: Neu5Ac(a2-6)Gal(b1-4)GlcNAc(b1-3)Gal(b1-4)GlcNAc(b1-3)Gal(b1-4)GlcNAc
# Summary of the method: as §1
# [39] = biological target: Neu5Ac(a2-6)Gal(b1-4)GlcNAc(b1-6)GalNAc
# Summary of the method: as §1
# [40] = biological target: Neu5Ac(a2-6)Gal(b1-4)GlcNAc6S
# Summary of the method: as §1
# [41] = biological target: Neu5Ac(a2-8)Neu5Ac(a2-3)Gal(b1-4)GlcNAc
# Summary of the method: as §1
# [42] = biological target: Neu5Ac(a2-8)Neu5Gc(a2-3)Gal(b1-4)GlcNAc
# Summary of the method: as §1
# [43] = biological target: Neu5Gc(a2-3)Gal(b1-3)GlcNAc
# Summary of the method: as §1
# [44] = biological target: Neu5Gc(a2-3)Gal(b1-3)[Fuc(a1-4)]GlcNAc
# Summary of the method: as §1
# [45] = biological target: Neu5Gc(a2-8)Neu5Gc(a2-3)Gal(b1-4)GlcNAc(b1-3)Gal(b1-4)GlcNAc
# Summary of the method: as §1
# [46] = biological target: Neu5Gc(a2-8)Neu5Gc(a2-6)Gal(b1-4)GlcNAc
# Summary of the method: as §1
binder,measurement,setting,value
PX9961W-pdi-543-27-543 (Parabacteroides distasonis) (protein) EGNATTTSYFLNDQQAIDAIDGLYERFHQEGCYGRELFWEQGAACDIVWGRTRGYNSLATLAYTGDESPLRDVFSRMYSTMSRANWIIQELVKKEKGTTLTAVEKRSLGEAYFSRGWAHYLIAYRYGTDKQGVPFVRYEDFPDDYDNSIPPQQATVMDNYKLIIEDMDKAIAYLPIFESYDADNRGRAHQAAAVAFKAKTYAYWATWDATQWNNVIEMVNQLENNYNRDLAPTFAELFSSDLKDYWNAEYLWTIPSIGGALPGGTEFPGIILENKGWGKYNGWGQMKPSYDIYEEMAKDGKGNDRLVRSILEYNQEFPFFGETRKFWSTSDLEAGFMINKYMDAFKYSDPVGEGAVSANGDWPTVRVNFPIIRFAEMLLFRAEAYLMTGQADKATADINRIRLRSNLTPLTGTATMKDLYHERRCELAFEFTDHLFDLKRWNRSSNADIKTLADKELNAHPRIRRYEDRANPESAFTIIGYEDYTNKNAYQAHMMVFPYPSEEITKSNGQLKQNEGY,glycan array binding signal (z-score),[1],-0.724
same,glycan array binding signal (z-score),[2],0.321
same,glycan array binding signal (z-score),[3],-0.488
same,glycan array binding signal (z-score),[4],0.843
same,glycan array binding signal (z-score),[5],-0.806
same,glycan array binding signal (z-score),[6],-0.936
same,glycan array binding signal (z-score),[7],4.9
same,glycan array binding signal (z-score),[8],-0.436
same,glycan array binding signal (z-score),[9],3.68
same,glycan array binding signal (z-score),[10],2.47
same,glycan array binding signal (z-score),[11],0.803
same,glycan array binding signal (z-score),[12],-0.379
same,glycan array binding signal (z-score),[13],0.348
same,glycan array binding signal (z-score),[14],2.95
same,glycan array binding signal (z-score),[15],-1.13
same,glycan array binding signal (z-score),[16],0.97
same,glycan array binding signal (z-score),[17],-0.282
same,glycan array binding signal (z-score),[18],-0.723
same,glycan array binding signal (z-score),[19],-0.156
same,glycan array binding signal (z-score),[20],2.42
same,glycan array binding signal (z-score),[21],2.38
same,glycan array binding signal (z-score),[22],1.14
same,glycan array binding signal (z-score),[23],2.16
same,glycan array binding signal (z-score),[24],2.07
same,glycan array binding signal (z-score),[25],0.793
same,glycan array binding signal (z-score),[26],-0.351
same,glycan array binding signal (z-score),[27],-0.779
same,glycan array binding signal (z-score),[28],2.45
same,glycan array binding signal (z-score),[29],-1.05
same,glycan array binding signal (z-score),[30],-0.589
same,glycan array binding signal (z-score),[31],-0.712
same,glycan array binding signal (z-score),[32],-0.167
same,glycan array binding signal (z-score),[33],-0.648
same,glycan array binding signal (z-score),[34],-0.023
same,glycan array binding signal (z-score),[35],-0.733
same,glycan array binding signal (z-score),[36],-0.249
same,glycan array binding signal (z-score),[37],0.138
same,glycan array binding signal (z-score),[38],-0.315
same,glycan array binding signal (z-score),[39],0.508
same,glycan array binding signal (z-score),[40],-0.912
same,glycan array binding signal (z-score),[41],-0.026
same,glycan array binding signal (z-score),[42],14.4
same,glycan array binding signal (z-score),[43],-0.935
same,glycan array binding signal (z-score),[44],-0.874
same,glycan array binding signal (z-score),[45],-0.859
same,glycan array binding signal (z-score),[46],0.393
